Structures can show the parent of a compound that is named as a salt. ± gives the standard deviation of the averaged measurements.
system: Toxoplasma gondii RH (in HFF); assay: parasite growth relative to the screen mean (all compounds = 100%); higher = less inhibition of parasite growth; conditions: 5 µM; 72 h; oxygen 21 %
Summary of the method: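 Parasite growth was reported relative to the screen mean. In that scale, the mean of all compounds equals 100%, and values are averaged over two screens. Compounds from 10 mM DMSO stocks were pin-transferred to 5 µM final onto confluent human foreskin fibroblasts in 96-well plates, infected within 2 h with RH β-Gal–GFP Toxoplasma (MOI 1:5) and grown 72 h at 21% O2, with parasite number read by a CPRG β-Gal assay against in-plate standard curves. Uninfected host-cell viability was checked with CellTiter-Blue.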

**Q.** `CCC(Oc1ccc(Cl)cc1)C(=O)OC1C[C@H]2CC[C@@H](C1)N2C` (stereo not given in full) [SM-21 maleate] was tested. Which parasite growth did it give?
**A.** Its parasite growth is 95.2 ± 2.9%.

**Q.** How did the parasite growth turn out when `CC(C)(c1ccc(OCC2CO2)cc1)c1ccc(OCC2CO2)cc1` (stereo not given) was run?
**A.** Its parasite growth is 157 ± 30%.

**Q.** With `C[C@@]12C(=O)OC(=O)[C@]1(C)[C@H]1CC[C@@H]2O1` [Cantharidin] as the compound, how does the parasite growth read?
**A.** Its parasite growth is 68.8 ± 46%.

**Q.** For `COc1ccc(C(=O)N2CCCC2=O)cc1` [Aniracetam], which parasite growth is on record?
**A.** Its parasite growth is 97.2 ± 53%.

**Q.** Which parasite growth does the source give for `C[N+](C)(C)CC#CCN1CCCC1=O` [Oxotremorine M] here?
**A.** The parasite growth was 172 ± 41%.

**Q.** Which parasite growth does the source give for `O=C1/C(=C/c2ccccc2)C[C@@]2(O)[C@H]3Cc4ccc(O)c5c4[C@@]2(CCN3CC2CC2)[C@H]1O5` [BNTX maleate] here?
**A.** Its parasite growth is less than 0%.

**Q.** For `CCNC(=O)[C@H]1O[C@@H](n2cnc3c(N)ncnc32)[C@H](O)[C@@H]1O`, which parasite growth is on record?
**A.** Its parasite growth is 93 ± 12%.

**Q.** `COc1cc2c(c(OC)c1OC)-c1ccc(OC)c(=O)cc1[C@@H](NC(C)=O)CC2` [Colchicine] was tested. Which parasite growth did it give?
**A.** The parasite growth was 115 ± 27%.

**Q.** Which parasite growth does the source give for `OC(Cc1ccncc1)C(Cl)(Cl)Cl` (stereo not given) here?
**A.** The parasite growth was 133 ± 9.6%.

**Q.** For `O[C@H]1[C@H](O)[C@@H](O)CN2CC[C@H](O)[C@H]12` [Castanospermine], which parasite growth is on record?
**A.** The parasite growth was 150 ± 7.6%.

**Q.** Which parasite growth does the source give for `N#Cc1ccc(N2CCN(C(=O)COc3ccc4[nH]cc(CCN)c4c3)CC2)cc1` [Donitriptan hydrochloride] here?
**A.** The parasite growth was 78.6 ± 12%.

**Q.** How did the parasite growth turn out when `O=C(Cc1ccc(Cl)c(Cl)c1)N1CCCCC1CN1CCCC1` (stereo not given) was run?
**A.** The parasite growth was 82.1 ± 15%.

**Q.** For `Nc1ccncc1` [4-Aminopyridine], which parasite growth is on record?
**A.** Its parasite growth is 157 ± 28%.

**Q.** `NP(N)(=O)NC(=O)c1ccc(F)cc1` [Flurofamide] was tested. Which parasite growth did it give?
**A.** The parasite growth was 90 ± 34%.

**Q.** With `Oc1cc2c(cc1O)[C@H]1c3ccccc3CN[C@@H]1CC2` (racemic) [Dihydrexidine hydrochloride] as the compound, how does the parasite growth read?
**A.** The parasite growth was 153 ± 4.6%.
